We go through 127 compounds from PubChem BioAssay AID493191 (Broad Institute, 2011).

Screen size: about 1,300 compounds; about 330 (25%) were called active. The rule behind the calls is not given here. These entries were drawn from the full list. Entries with a potency or affinity are not part of this list.

A short description of the test: MALME3 melanoma cell viability loss, dose response, orthogonal assay for MITF inhibitor project, CellTiter-Glo, cherry-picked (AID 493191). The conditions noted are these: CellTiter-Glo luminescence, 24 h; series mostly up to 35 µM. (In general: ATP-based viability assays read luminescence as a measure of living cells.)
Regarding `Cc1ccc(/C=c2/sc3n(c2=O)CCCN=3)o1`, the compound was called inactive.
The value for `O=C(Cn1cc(/C=C\[N+](=O)[O-])c2ccccc21)Nc1ccccc1` was “inactive”.
The value for `Cc1cc(/C=C2\Sc3ccccc3N2C)cc(C)[n+]1CC1CCCO1` (configuration not stated) was “inactive”; that for `O=C(O)c1cccc(COc2ccccc2Cl)c1` was “inactive”; that for `COc1cc(C(=O)N/N=C(\c2ccccc2)c2ccccn2)cc(OC)c1OC` was “inactive”.
For `Cc1ccc2c(c1)COc1c3ccc(C(=O)O)cc3nn1-2`, the compound was classed as inactive.
With `COc1cc(/C=N/NS(=O)(=O)c2ccc(C)cc2)ccc1OCc1cccc(C(=O)O)c1` the entry was “inactive”; with `CCOc1cc(/C=N/Nc2cccc(C(=O)O)c2)ccc1OC(=O)c1ccccc1`, “inactive”.
As to `CCOc1cc(/C=C2/NC(=S)NC2=O)ccc1OCc1ccc([N+](=O)[O-])cc1`, the outcome was inactive.
With `COc1cc(/C=N/NS(=O)(=O)c2ccc3ccccc3c2)ccc1OCc1ccc(C(=O)O)cc1` the entry was “inactive”.
With `Cc1cc(/C(N)=N/OC(=O)c2ccc(Cl)cc2)no1` the entry was “inactive”; with `CCCCN=C(C)c1c(O)c2ccccc2oc1=O`, “inactive”; with `Cc1ccc(/C=N/Nc2ccc(C(=O)O)cc2)s1`, “inactive”.
The value for `CC(C)(C)c1ccc(/C=N/Nc2ccc(C(=O)O)cc2)cc1` was “inactive”; that for `Cc1csc(NC(=O)Cc2c(F)cccc2Cl)n1` was “inactive”; that for `Cc1cc(C)n(CCC(=O)N/N=C/c2c(O)ccc3ccccc23)n1` was “inactive”.
In the case of `Cc1ccc(-n2[nH]c(=O)c(-c3ccccn3)c2C)cc1`, the compound was classed as inactive.
On to `Cc1cccc(N(O)C(=O)Nc2cccc(Cl)c2)c1`, for which the result was inactive.
For the compound `Cn1c(COc2ccccc2)nc2ccccc21`, the call was inactive.
The value for `COc1ccc(NCc2nc3ccccc3n2C)cc1` was “inactive”.
The value for `CCOC(=O)/C=c1\s/c(=C\c2ccc3cc(OC)ccc3c2)c(=O)n1CC(=O)NCC1CCCO1` (configuration not stated) was “inactive”; that for `O=C(COC(=O)CCN1C(=O)/C(=C\C=C\c2ccccc2)SC1=S)Nc1cc(F)ccc1F` was “inactive”.
The value for `N=c1n(CC(=O)c2ccc(Br)cc2)c2ccccc2n1Cc1ccccc1` was “inactive”; that for `O=C(Nc1ccccn1)c1ccc(Br)s1` was “inactive”; that for `O=C(CCl)N1c2ccccc2SCC1c1ccccc1` (configuration not stated) was “inactive”.
Regarding `COc1ccc(COC(=O)c2n[nH]c3ccccc23)cc1F`, the outcome was inactive.
The value for `CC(=O)N(\C=C/C=C/C=C1\Sc2ccccc2C1=O)c1ccccc1` was “inactive”; that for `CCSc1nc2c(cnn2-c2ccccc2)c(=O)n1N` was “inactive”.
With `Nc1c(-c2ccc(Cl)cc2)nnn1-c1ccccc1` the entry was “inactive”.
Regarding `COc1cc2c(cc1OC)C(SC)=NC1(CCCC1)C2`, the outcome was inactive.
The value for `CN(C)c1ccc(/C=C(\C#N)c2ccccn2)cc1` was “inactive”; that for `Cc1ccccc1Cn1c(=N)n(CC(=O)c2ccc([N+](=O)[O-])cc2)c2ccccc21` was “inactive”.
The value for `O=C(C[n+]1cccc2ccccc21)c1ccc([N+](=O)[O-])cc1` was “inactive”.
With `O=C(/C=C/NNC(=O)c1ccccc1)c1ccc([N+](=O)[O-])cc1` the entry was “inactive”; with `Cc1ccccc1C(=O)O/N=C(\N)c1ccc([N+](=O)[O-])cc1`, “inactive”; with `N=c1n(CC(=O)c2ccc([N+](=O)[O-])cc2)c2ccccc2n1Cc1ccccc1Cl`, “inactive”.
As to `CCN1CCN(/C=N/c2nc3c(s2)CCCC3)CC1`, the result was inactive.
Take `CC(Oc1cccc(Br)c1)C(=O)NNC(=O)c1ccccn1` (configuration not stated): the call was inactive.
The value for `Cc1cnn(C(=S)NCCc2ccccc2)c1` was “inactive”.
With `O=C(Cn1cnc2c(oc3ccccc32)c1=O)c1ccccc1`, the result was inactive.
The value for `CCCCOC(=O)c1[nH]c(C)c(C(=O)OC)c1C` was “inactive”; that for `CCOC(=O)c1c(NC(C)=O)sc2c(OCC(O)CNC(C)(C)C)c(Br)ccc12` (configuration not stated) was “inactive”.
With `CC(/C=N/NC(=O)c1cc(-c2ccncc2)nc2ccccc12)=C\c1ccco1` the entry was “inactive”.
The value for `O=C(CCC1CCCN(C(=O)c2cc3ccccc3o2)C1)NCc1ccc(F)c(F)c1` (configuration not stated) was “inactive”.
In the case of `COC(=O)[C@@H](C)NC(=O)c1ccc2oc(CCc3ccccc3)nc2c1`, the compound was classed as inactive.
The value for `COC(=O)[C@@H]1C[C@]2(OC(=O)c3ccccc3)C=CC(=O)C[C@@H]2N1C(=O)OCc1ccccc1` was “inactive”.
With `O=C1CN(c2ccccc2)C(=S)N1C(=O)c1ccccc1` the entry was “inactive”; with `COc1ccc2oc3ccc(OC)cc3c(=O)c2c1`, “inactive”; with `Cc1cc(C(=O)COc2cccnc2[N+](=O)[O-])c(C)n1-c1ccccc1`, “inactive”.
As to `COC(=O)c1ccc(-n2c(C)cc(C(=O)CCl)c2C)cc1`, the call was inactive.
With `Cc1cc(-n2c(C)cc(C(=O)CCl)c2C)no1` the entry was “inactive”; with `Cc1cc(C(=O)CCl)c(C)n1CCc1ccc(F)cc1`, “inactive”.
As to `CC(C)(C)c1ccc(-c2noc(CCC(=O)NCC3CCCO3)n2)cc1` (configuration not stated), the call was inactive.
As for `Cc1cc(NCCCn2ccnc2)n2ncc(-c3ccccc3)c2n1`, the compound was classed as inactive.
In the case of `O=C(NCc1ccco1)c1ccc(COCC(F)(F)F)cc1`, the call was inactive.
With `COc1ccc(S(=O)(=O)Nc2ccc(O)c3ccccc23)cc1` the entry was “inactive”; with `O=[N+]([O-])c1ccccc1OCCOc1ccccc1[N+](=O)[O-]`, “inactive”; with `CCOC(=O)CSC1=NC(=O)/C(=C\c2ccc(OC(C)=O)cc2)S1`, “inactive”.
With `CCOc1ccc(/C=C2\SC(=S)N(CCC(=O)O)C2=O)cc1` the entry was “inactive”; with `CCOC(=O)CSc1nc2cc(OCC)ccc2cc1C#N`, “inactive”.
The value for `CCOC(=O)c1sc(NC(=O)Nc2ccc(Cl)cc2)nc1C` was “inactive”; that for `COc1ccc(CNC(=O)CN2C(=O)C3C4C=CC(C4)C3C2=O)cc1` (configuration not stated) was “inactive”.
`CC(C)(C)c1ccc(-c2cc(N)n[nH]2)cc1`: the outcome was inactive.
On to `COCCn1c(C)cc(C(=O)CSc2nnc(C)s2)c1C`, for which the call was inactive.
The value for `COc1ccc(CCC(=O)N2CCc3ccccc32)cc1` was “inactive”; that for `O=C(CCl)N1c2ccccc2CCc2ccccc21` was “inactive”; that for `CC(=O)c1sc(N/N=C\c2ccc(N(C)C)cc2)nc1C` was “inactive”.
The value for `COc1cccc(C(=O)Nc2ccc3c(cc2=O)[C@@H](NC(C)=O)CCc2cc(OC)c(OC)c(OC)c2-3)c1` was “inactive”.
Consider `O=C1c2ccccc2C(=O)N1CCOc1ccccc1`, for which the result was inactive.
With `O=C(/C=C/c1cccc([N+](=O)[O-])c1)n1cnc2ccccc21` the entry was “inactive”; with `Cc1nc2ccccn2c1C(=O)/C=C/c1cccc([N+](=O)[O-])c1`, “inactive”.
The value for `CCOC(=O)C(=Cc1ccc(-n2ccnc2)cc1)C(=O)OCC` was “inactive”; that for `CC(=O)c1ccc(Sc2nnnn2-c2ccccc2)c([N+](=O)[O-])c1` was “inactive”; that for `Cc1ccc(-n2ncc3c(SCC(N)=O)ncnc32)cc1C` was “inactive”.
With `CCOc1ccc2cc(C#N)c(SCC(=O)OC)nc2c1` the entry was “inactive”.
Consider `Cc1cc(C)cc(NS(=O)(=O)c2ccc3c(c2)c(=O)n(C)c(=O)n3C)c1`, for which the compound was classed as inactive.
The value for `N#Cc1cnn2cc(CCN3CCOCC3)c(-c3ccc(F)cc3)nc12` was “inactive”; that for `O=C(CCCc1ccccc1)N1CCN(C2CCCCC2)CC1` was “inactive”; that for `Cc1cc(Cl)ccc1OCCCC(=O)N1CCOCC1` was “inactive”.
The value for `O=C(Cn1nnc(-c2ccccc2Cl)n1)N1CCCCC1` was “inactive”; that for `Cc1ccc(C(=O)c2cccc(N)c2)cc1C` was “inactive”.
The value for `CC(C)(C)c1ccc(C(=O)N2CCCCCC2=O)cc1` was “inactive”; that for `O=C(CSCc1c(F)cccc1F)Nc1ccccc1` was “inactive”.
As to `CC(C)(C)OC(=O)N1CCN(C(=O)c2nc[nH]c2C(=O)N2CCN(c3ccccc3)CC2)CC1`, the outcome was inactive.
With `Cc1ccsc1C(=O)OCC(=O)Nc1sccc1C(N)=O` the entry was “inactive”; with `CCCCC(=O)N/C(N)=N/c1nc2ccccc2o1`, “inactive”.
`Cc1c(Cl)c([N+](=O)[O-])nn1Cc1ccc(C(=O)N/N=C\c2cc(Cl)ccc2O)o1`: the call was inactive.
With `O=C(c1ccc([N+](=O)[O-])s1)N1CCN(c2ccccn2)CC1` the entry was “inactive”; with `O=C(N/N=C/c1ccccn1)c1cc([N+](=O)[O-])cc([N+](=O)[O-])c1`, “inactive”; with `O=C(O)c1cc2ccccc2c(N=Nc2cccnc2)c1O`, “inactive”.
The value for `CN(C)S(=O)(=O)c1cccc(NC(=O)CSc2nc3c(cc2C#N)C(=O)CC(C)(C)C3)c1` was “inactive”.
The value for `O=C(c1nnsc1S(=O)(=O)c1ccc(Cl)cc1)N1CCOCC1` was “inactive”; that for `Nc1ccc(-c2nc3ccc(C(=O)O)cc3s2)cc1` was “inactive”.
As to `OCC1CCCC(n2cnc3c(=S)nc[nH]c32)O1` (configuration not stated), the outcome was inactive.
With `CCCC1=Nc2cc(C(=O)NCCN3CCCC3)ccc2Sc2ccccc21` the entry was “inactive”; with `Cc1cccc(/C=C2/Sc3ccc(C(=O)NCCN4CCCC4)cc3NC2=O)c1`, “inactive”.
As to `COc1cccc(/C=C2/Sc3ccc(C(=O)NCCN4CCCC4)cc3NC2=O)c1`, the compound was classed as inactive.
With `CCN1CCN(CCCNC(=O)c2ccc3c(Cl)c4c(nc3c2)CCCC4)CC1` the entry was “inactive”.
On to `CCN1CCCC1CNC(=O)c1ccc2c(c1)NC(=O)/C(=C\c1ccc(OC)c(OC)c1)S2` (configuration not stated), for which the compound was classed as inactive.
With `CCNc1nc(N)c(C(=O)c2ccc(Cl)s2)s1` the entry was “inactive”; with `CSc1nc(N)n2nc(-c3ccc(Cl)cc3)cc2n1`, “inactive”.
With `CC(C)CC(=O)/C=C/n1c(=S)oc2ccccc21` the entry was “inactive”; with `CN(c1cccc(NC(=O)COc2ccc(Cl)cc2Cl)c1)S(C)(=O)=O`, “inactive”; with `O=C(CC(=O)c1ccccc1)Nc1ccccn1`, “inactive”.
Take `CC(=O)Nc1ccc(S(=O)(=O)N2CCn3cccc3C2C)cc1` (configuration not stated): the compound was classed as inactive.
With `CC(=O)Nc1cccc2c1Cc1ccccc1-2` the entry was “inactive”; with `c1ccc(-c2cn3nc4c(nc3n2)CCCC4)cc1`, “inactive”; with `O=S1(=O)CCC(NC(=S)SCc2ccccc2Br)C1` (configuration not stated), “inactive”.
The value for `COc1cccc(-c2nnc3sc(-c4cccs4)nn23)c1` was “inactive”; that for `COCC(C)Nc1ncnc2c1cnn2-c1ccc(Cl)cc1` (configuration not stated) was “inactive”.
With `Nc1ccccc1SC1CC(=O)N(c2ccc3c(c2)OCCO3)C1=O` (configuration not stated) the entry was “inactive”; with `Cc1ccc2nc(NC(=O)c3ccc(Br)o3)sc2c1`, “inactive”.
Take `COC(=O)CSC1=C(C#N)C(=O)NC(c2ccccc2)S1` (configuration not stated): the compound was called inactive.
The value for `Cc1ccc(OCCNCc2ccccc2)c(C)c1` was “inactive”.
The value for `CC(C)(C)c1ccc(OCCn2ccccc2=O)cc1` was “inactive”.
As to `NC(=O)c1cc([N+](=O)[O-])ccc1NCc1ccc(N)cc1`, the result was inactive.
With `Cc1ccc2nc3cc([N+](=O)[O-])cc([N+](=O)[O-])c3cc2c1` the entry was “inactive”; with `CC(=O)N/C(N)=N/c1nc2cc(C)ccc2o1`, “inactive”.
With `Cc1ccc(NC(=O)c2cnc3ccccc3n2)cc1C`, the compound was called inactive.
With `CCn1nccc1C(=O)Nc1ccc(C)c(C)c1` the entry was “inactive”.
Consider `CC(C)=CCc1c(O)ccc2c1OC(c1ccc(O)c(O)c1)CC2=O` (configuration not stated), for which the compound was classed as inactive.
The value for `Cc1c(OCC(=O)NC2CC(C)(C)NC(C)(C)C2)ccc2c1oc(=O)c1ccccc12` was “inactive”.
With `COc1cc(SC)ccc1C(=O)NCCOc1ccccc1Cl` the entry was “inactive”; with `CC1CCN(CC2C(=O)O[C@@H]3C[C@@]4(C)CCC[C@H](C)C4=C[C@H]23)CC(C)(C)C1` (some centres not stated), “inactive”.
With `COc1ccc(C(=O)N/N=C/c2cc(Br)ccc2O)cc1OC` the entry was “inactive”; with `CCOc1ccccc1NC(=O)C(=O)N/N=C/c1cc(Br)ccc1O`, “inactive”; with `COc1ccc(CCn2c(=S)[nH]c3cc(C(=O)NCc4ccco4)ccc3c2=O)cc1OC`, “inactive”.
